We go through 8 compounds from ChEMBL document CHEMBL1961873, “Compounds: GSK PKIS; Assays: Nanosyn kinase panel” (2012).

SMILES strings stand for the structures.

For assay [1], the target named is T1, Tyrosine-protein kinase receptor TYRO3 (Homo sapiens) (UniProt Q06418).
T1 sequence (whole entry): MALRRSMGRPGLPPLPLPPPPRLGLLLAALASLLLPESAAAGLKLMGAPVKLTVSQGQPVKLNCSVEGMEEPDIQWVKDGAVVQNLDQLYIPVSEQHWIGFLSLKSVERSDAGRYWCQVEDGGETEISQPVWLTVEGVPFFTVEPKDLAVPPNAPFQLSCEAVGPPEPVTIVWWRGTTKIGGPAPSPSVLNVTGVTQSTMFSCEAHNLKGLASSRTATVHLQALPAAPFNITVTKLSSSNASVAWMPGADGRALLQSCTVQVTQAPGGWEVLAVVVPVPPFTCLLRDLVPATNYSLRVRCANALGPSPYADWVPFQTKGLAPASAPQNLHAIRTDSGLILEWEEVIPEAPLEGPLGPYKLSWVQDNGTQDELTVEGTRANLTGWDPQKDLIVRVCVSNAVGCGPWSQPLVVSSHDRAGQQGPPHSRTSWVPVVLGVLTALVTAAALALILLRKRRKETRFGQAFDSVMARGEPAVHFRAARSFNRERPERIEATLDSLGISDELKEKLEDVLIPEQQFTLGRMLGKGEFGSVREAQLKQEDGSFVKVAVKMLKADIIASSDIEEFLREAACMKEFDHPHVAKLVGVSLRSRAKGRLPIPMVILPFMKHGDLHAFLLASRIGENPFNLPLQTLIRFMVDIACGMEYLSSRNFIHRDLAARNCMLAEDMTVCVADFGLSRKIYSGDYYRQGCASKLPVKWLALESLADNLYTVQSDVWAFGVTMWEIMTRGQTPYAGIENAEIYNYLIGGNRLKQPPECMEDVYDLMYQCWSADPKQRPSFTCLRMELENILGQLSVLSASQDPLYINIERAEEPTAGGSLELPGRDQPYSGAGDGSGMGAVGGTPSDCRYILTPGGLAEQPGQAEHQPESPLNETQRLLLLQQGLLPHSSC
As to conditions: at 1 µM.

The target of assay [2] is Tyrosine-protein kinase Yes (Homo sapiens) (UniProt P07947). As to conditions: at 0.1 µM.
The target is the same in assay [3]. As to conditions: at 1 µM.
In assay [4] the target is T2, Tyrosine-protein kinase ZAP-70 (Homo sapiens) (UniProt P43403).
T2 sequence (whole entry): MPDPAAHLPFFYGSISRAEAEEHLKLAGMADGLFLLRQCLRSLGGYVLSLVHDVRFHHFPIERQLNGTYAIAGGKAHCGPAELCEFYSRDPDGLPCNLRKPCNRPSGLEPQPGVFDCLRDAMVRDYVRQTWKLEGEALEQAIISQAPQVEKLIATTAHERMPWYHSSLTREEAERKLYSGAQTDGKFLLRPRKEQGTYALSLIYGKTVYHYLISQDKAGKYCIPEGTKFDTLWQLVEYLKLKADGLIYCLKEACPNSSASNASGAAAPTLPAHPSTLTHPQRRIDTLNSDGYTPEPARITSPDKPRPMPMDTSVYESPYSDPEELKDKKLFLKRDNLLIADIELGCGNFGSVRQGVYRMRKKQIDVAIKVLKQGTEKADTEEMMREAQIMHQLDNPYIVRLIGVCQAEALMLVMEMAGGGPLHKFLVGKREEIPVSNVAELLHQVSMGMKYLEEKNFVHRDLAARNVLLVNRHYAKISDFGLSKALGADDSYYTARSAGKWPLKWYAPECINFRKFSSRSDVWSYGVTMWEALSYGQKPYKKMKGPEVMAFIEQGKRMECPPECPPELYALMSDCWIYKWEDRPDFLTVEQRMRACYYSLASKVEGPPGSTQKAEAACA
As to conditions: at 0.1 µM.

The target of assay [5] is T2, Tyrosine-protein kinase ZAP-70 (Homo sapiens). As to conditions: at 1 µM.
Assay [6] concerns the target Serine/threonine-protein kinase B-raf (Homo sapiens) (UniProt P15056). As to conditions: at 0.1 µM.
The target is the same in assay [7]. As to conditions: at 1 µM.
The test system of assay [8] is Serine/threonine-protein kinase B-raf (Homo sapiens), P15056 [V600E]. As to conditions: at 0.1 µM.
The test system is the same in assay [9]. As to conditions: at 1 µM.
The target in assay [10] is RAF proto-oncogene serine/threonine-protein kinase (Homo sapiens) (UniProt P04049). As to conditions: at 0.1 µM.
Assay [11] shares this target. As to conditions: at 1 µM.
Assay [12] addresses T3, Interleukin-1 receptor-associated kinase 4 (Homo sapiens) (UniProt Q9NWZ3).
T3 sequence (whole entry): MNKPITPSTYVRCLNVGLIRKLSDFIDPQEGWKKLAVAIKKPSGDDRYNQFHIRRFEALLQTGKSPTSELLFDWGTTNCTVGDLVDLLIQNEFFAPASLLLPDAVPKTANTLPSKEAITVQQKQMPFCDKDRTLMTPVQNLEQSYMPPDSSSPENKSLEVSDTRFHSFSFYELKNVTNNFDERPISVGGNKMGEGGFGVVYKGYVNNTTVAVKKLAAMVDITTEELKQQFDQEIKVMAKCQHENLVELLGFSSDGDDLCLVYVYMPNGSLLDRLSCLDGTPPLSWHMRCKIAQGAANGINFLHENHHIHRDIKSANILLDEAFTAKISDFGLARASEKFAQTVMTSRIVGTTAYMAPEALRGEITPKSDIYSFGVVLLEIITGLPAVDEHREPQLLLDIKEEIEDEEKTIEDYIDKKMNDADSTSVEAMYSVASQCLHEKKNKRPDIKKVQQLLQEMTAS
As to conditions: at 0.1 µM.

Assay [13] concerns the target T3, Interleukin-1 receptor-associated kinase 4 (Homo sapiens). As to conditions: at 1 µM.
For assay [14], the target named is Leucine-rich repeat serine/threonine-protein kinase 2 (Homo sapiens) (UniProt Q5S007). As to conditions: at 0.1 µM.
The target is the same in assay [15]. As to conditions: at 1 µM.
For assay [16], the system named is Leucine-rich repeat serine/threonine-protein kinase 2 (Homo sapiens), Q5S007 [G2019S]. As to conditions: at 0.1 µM.
Assay [17] has the same test system. As to conditions: at 1 µM.

Serine/threonine-protein kinase B-raf (Homo sapiens), P15056 [V600E], sequence (P15056 whole entry V600E): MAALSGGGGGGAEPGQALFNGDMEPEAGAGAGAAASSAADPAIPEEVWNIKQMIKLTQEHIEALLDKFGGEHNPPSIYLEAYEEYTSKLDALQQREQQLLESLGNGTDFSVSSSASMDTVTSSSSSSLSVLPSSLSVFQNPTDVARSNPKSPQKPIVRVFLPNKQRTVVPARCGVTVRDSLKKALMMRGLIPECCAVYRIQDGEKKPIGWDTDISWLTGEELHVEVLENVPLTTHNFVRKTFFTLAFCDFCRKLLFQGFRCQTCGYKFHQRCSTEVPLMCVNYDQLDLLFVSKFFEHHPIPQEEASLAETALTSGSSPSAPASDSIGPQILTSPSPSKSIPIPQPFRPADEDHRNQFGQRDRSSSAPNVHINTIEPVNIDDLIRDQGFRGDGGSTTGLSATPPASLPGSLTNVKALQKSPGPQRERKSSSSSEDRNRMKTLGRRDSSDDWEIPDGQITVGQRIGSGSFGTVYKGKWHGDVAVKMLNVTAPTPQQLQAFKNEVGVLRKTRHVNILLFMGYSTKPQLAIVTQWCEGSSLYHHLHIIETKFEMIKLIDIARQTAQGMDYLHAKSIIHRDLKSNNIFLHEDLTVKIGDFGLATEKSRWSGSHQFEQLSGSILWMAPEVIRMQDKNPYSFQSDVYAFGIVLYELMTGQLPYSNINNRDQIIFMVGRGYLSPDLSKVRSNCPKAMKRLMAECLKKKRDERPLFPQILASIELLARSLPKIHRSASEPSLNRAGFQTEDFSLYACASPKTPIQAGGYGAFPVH
Serine/threonine-protein kinase B-raf (Homo sapiens), sequence (P15056 whole entry): as the sequence (P15056 whole entry V600E) above, with E600V counted along it
Leucine-rich repeat serine/threonine-protein kinase 2 (Homo sapiens), Q5S007 [G2019S], sequence (Q5S007 whole entry G2019S): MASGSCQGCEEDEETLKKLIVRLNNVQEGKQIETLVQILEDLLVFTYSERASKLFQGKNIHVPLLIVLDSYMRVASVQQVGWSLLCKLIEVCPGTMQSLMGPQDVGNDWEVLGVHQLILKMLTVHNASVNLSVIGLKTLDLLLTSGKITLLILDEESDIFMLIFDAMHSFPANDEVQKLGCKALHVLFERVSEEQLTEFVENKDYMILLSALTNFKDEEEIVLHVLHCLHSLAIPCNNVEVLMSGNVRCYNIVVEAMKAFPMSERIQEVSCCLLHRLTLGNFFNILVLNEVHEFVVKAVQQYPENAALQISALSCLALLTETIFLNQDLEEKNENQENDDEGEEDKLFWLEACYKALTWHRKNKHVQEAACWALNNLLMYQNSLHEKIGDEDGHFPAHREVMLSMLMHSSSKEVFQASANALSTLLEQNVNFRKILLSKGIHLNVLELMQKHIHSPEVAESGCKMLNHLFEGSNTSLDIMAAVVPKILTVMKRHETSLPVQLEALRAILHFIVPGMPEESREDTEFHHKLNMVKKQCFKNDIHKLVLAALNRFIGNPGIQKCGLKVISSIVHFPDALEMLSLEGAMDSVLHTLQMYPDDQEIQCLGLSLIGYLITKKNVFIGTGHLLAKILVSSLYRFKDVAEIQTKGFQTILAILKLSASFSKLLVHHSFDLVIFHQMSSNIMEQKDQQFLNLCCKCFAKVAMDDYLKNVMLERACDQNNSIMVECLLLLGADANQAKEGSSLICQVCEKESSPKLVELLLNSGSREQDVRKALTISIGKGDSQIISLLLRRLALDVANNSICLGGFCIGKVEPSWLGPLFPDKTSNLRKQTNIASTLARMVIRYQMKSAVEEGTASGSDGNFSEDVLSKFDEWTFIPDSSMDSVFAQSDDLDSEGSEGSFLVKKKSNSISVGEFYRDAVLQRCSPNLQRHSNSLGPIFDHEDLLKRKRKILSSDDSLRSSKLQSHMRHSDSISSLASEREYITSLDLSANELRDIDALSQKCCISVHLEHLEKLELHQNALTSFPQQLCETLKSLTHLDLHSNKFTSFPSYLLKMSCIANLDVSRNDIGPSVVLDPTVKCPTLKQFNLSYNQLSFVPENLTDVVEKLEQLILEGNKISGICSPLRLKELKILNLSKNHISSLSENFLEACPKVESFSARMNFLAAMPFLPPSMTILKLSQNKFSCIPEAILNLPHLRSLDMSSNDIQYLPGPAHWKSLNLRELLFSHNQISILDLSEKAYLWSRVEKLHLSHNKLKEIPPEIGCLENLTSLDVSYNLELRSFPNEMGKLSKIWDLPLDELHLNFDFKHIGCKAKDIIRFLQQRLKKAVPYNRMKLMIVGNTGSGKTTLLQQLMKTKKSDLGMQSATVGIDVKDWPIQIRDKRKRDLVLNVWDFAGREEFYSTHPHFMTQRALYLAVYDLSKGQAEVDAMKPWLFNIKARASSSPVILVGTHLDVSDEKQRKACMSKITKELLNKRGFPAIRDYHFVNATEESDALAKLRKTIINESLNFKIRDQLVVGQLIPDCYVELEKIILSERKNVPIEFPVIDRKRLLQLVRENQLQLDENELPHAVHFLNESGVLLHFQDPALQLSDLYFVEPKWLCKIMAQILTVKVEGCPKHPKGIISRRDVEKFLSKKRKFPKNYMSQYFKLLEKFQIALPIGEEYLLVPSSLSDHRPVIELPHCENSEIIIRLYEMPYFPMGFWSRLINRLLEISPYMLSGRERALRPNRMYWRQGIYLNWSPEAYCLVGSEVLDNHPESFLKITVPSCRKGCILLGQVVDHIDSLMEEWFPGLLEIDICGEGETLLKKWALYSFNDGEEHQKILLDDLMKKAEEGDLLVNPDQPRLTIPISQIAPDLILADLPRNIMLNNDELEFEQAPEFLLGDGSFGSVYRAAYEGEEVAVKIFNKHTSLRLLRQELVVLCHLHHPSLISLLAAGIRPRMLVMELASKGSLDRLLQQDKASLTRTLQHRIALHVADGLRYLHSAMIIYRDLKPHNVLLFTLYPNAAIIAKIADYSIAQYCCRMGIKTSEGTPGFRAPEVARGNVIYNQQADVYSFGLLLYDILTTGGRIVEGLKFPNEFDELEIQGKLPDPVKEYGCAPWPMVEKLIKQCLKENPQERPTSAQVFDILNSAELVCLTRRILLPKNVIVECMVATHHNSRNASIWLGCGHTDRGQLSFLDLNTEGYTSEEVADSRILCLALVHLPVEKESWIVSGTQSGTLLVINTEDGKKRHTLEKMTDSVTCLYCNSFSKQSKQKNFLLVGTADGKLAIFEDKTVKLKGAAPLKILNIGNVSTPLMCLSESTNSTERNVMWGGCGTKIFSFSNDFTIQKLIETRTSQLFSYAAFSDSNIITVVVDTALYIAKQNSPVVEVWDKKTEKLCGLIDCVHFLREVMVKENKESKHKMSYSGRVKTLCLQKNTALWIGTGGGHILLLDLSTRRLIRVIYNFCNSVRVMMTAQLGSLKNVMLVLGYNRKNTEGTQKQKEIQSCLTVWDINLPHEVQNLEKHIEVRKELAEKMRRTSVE
Leucine-rich repeat serine/threonine-protein kinase 2 (Homo sapiens), sequence (Q5S007 whole entry): as the sequence (Q5S007 whole entry G2019S) above, with S2019G counted along it
RAF proto-oncogene serine/threonine-protein kinase (Homo sapiens), sequence (P04049 whole entry): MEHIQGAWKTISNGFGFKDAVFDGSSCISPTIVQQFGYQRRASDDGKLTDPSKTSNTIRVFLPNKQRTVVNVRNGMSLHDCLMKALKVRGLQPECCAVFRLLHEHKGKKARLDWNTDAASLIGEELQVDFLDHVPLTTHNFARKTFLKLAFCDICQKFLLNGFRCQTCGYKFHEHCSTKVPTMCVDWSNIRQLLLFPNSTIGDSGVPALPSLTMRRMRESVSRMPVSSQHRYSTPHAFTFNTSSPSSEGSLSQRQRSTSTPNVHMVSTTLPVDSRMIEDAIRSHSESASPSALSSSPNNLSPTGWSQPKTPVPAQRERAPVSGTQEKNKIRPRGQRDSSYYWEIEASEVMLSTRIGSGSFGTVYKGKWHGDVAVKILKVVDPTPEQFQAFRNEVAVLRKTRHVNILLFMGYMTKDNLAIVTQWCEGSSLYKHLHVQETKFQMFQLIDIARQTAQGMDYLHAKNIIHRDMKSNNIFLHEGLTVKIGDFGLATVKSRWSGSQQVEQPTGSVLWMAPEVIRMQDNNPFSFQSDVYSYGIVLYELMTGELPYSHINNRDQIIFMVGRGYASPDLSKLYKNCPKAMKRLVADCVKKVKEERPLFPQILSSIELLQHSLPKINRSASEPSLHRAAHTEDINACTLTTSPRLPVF
Tyrosine-protein kinase Yes (Homo sapiens), sequence (P07947 2-543 limits assumed): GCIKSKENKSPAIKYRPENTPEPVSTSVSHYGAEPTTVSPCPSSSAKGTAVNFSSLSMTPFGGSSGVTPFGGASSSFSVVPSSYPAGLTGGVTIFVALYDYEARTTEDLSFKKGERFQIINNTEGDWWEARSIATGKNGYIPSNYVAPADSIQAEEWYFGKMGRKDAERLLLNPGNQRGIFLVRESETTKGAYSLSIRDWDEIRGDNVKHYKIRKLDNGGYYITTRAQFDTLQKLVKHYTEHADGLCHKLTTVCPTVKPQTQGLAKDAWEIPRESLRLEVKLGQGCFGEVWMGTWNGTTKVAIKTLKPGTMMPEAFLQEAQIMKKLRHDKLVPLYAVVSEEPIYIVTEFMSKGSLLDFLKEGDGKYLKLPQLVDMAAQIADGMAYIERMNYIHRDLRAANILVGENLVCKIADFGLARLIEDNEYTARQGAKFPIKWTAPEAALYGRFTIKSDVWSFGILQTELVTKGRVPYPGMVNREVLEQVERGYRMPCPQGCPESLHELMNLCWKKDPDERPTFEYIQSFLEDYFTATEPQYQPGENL

`CCn1c(-c2nonc2N)nc2ccncc21`: the inhibition (usually the drop in the measured response relative to a control, in per cent) in assay [1] was -0.39%; in assay [2] it was 1.81%; in [3] it was -1.91%; in assay [4], 7.67%; in assay [5], 3.68%; in [6], 2.92%. The inhibition in assay [7] was 2.33%; in assay [8], 1.64%; in assay [9], 3.84%; in assay [10], 6.58%; in [11] it was 14%; in assay [12] it was 2.09%. The inhibition in assay [13] is 0.65%; in assay [14], 1.49%; in assay [15], 2.85%; in assay [16] it was 1.49%; in [17] it was 6.2%.
For the compound `COc1ccc2cc(-c3c(-c4ccncc4)nc(-c4ccc([S+](C)[O-])cc4)n3C)ccc2c1` (centres undefined), the inhibition is 0.86% in [1]; 2.16% in assay [2]; 8.42% in [3]; 1.94% in assay [4]; 2.34% in [5]; 3.84% in assay [6]. Further, the inhibition was 5.05% in assay [7]; 4.92% in assay [8]; 4.5% in assay [9]; 0.38% in [10]; 9.73% in assay [11]; 3.57% in assay [12]. Besides, the inhibition in [13] came to 1.12%; in assay [14], 2.6%; in assay [15], 4.23%; in assay [16], 3.37%; in [17], 5.02%.
Regarding `COc1cc2ncn(-c3cc(O[C@@H](C)c4ccccc4Cl)c(C(N)=O)s3)c2cc1OC`, the inhibition came to 6% in [1]; 6.69% in assay [2]; 33.2% in assay [3]; 2.45% in assay [5]; 5.9% in [6]; 5.17% in assay [7]. Besides, the inhibition in [8] was 4.21%; in [9], 4.64%; in assay [10], -0.12%; in [11], 4.09%; in assay [12], 1.23%; in assay [13], 2.08%. The inhibition in [14] was 10.9%; in assay [15] it was 50%; in assay [16], 24%; in assay [17], 64%.
Turning to `CS(=O)(=O)CCNCc1nc(-c2ccc3ncnc(Nc4ccc(F)c(Cl)c4)c3c2)cs1`, the inhibition is 3.05% in [1]; -0.53% in assay [2]; 9.54% in assay [3]; -0.36% in [4]; -0.71% in assay [5]; 1.66% in [6]. The inhibition in [7] was 3.47%; in [8] it was 1.41%; in assay [9], 3.88%; in assay [10], -0.76%; in [11] it was -0.82%; in [12], 0.41%. Moreover, the inhibition came to 1.35% in assay [13]; 2.13% in [14]; 5.82% in [15]; 1.31% in assay [16]; 2.37% in [17].
Turning to `[O-][S+]1CCN(Cc2ccc(-c3ccc4ncnc(Nc5ccc(OCc6ccccc6)c(F)c5)c4c3)o2)CC1`, the inhibition in [1] amounted to 3.36%; in assay [2], 5.74%; in assay [3] it was 30.5%; in assay [4], 2.48%; in assay [5], 1.13%; in assay [6], 2.02%. Further, the inhibition was 5.8% in assay [7]; 2.97% in assay [8]; 6.44% in assay [9]; -0.54% in assay [10]; -3.42% in assay [11]; 3.06% in assay [12]. Moreover, the inhibition in assay [13] worked out at 1.06%; in assay [14] it was 2.89%; in assay [15], 2.77%; in assay [16], 2.32%; in assay [17], 8.38%.
Regarding `Cc1nnc(-c2ccc(C)c(-c3ccc(C(=O)Nc4cccc(C#N)c4)cc3)c2)o1`, the inhibition in [1] came to 1.98%; in assay [2], 1.42%; in [3] it was 5.81%; in assay [4], 2.77%; in assay [5] it was 3.12%; in assay [6] it was 3.86%. Further, the inhibition in assay [7] was 3.97%; in assay [8], 3.34%; in assay [9], 3.85%; in assay [10] it was -4.37%; in assay [11] it was -9.42%; in assay [12], 4.13%. Further, the inhibition was 0.84% in assay [13]; 0.06% in [14]; 0.83% in assay [15]; 2.49% in assay [16]; 7.62% in [17].
Turning to `O=C1NC(=O)C(c2ccc(Cl)cc2)=C1Nc1ccc(Cl)c(C(=O)O)c1`, the inhibition was -3.28% in assay [1]; -3.3% in assay [2]; 0.94% in assay [3]; -3.81% in assay [4]; -2.06% in assay [5]; -1.66% in [6]. Moreover, the inhibition in assay [7] is -3.28%; in [8], -4%; in assay [9], -3.77%; in assay [10], -4.76%; in assay [12], -1.49%; in assay [13] it was -0.81%. Also, the inhibition in assay [14] is -0.67%; in assay [15], 0.65%; in assay [16], 1.27%; in [17], 3.84%.
Regarding `CS(=O)(=O)CCNCc1ccc(-c2ccc3ncnc(Nc4ccc(OCc5ccccc5)c(Cl)c4)c3c2)o1`, the inhibition was 2.01% in assay [1]; 7.69% in assay [2]; 39.4% in [3]; -7.6% in assay [4]; -0.02% in [5]; 0.1% in assay [6]. The inhibition in [7] is 1.24%; in assay [8] it was 1.67%; in assay [9] it was 1.38%; in assay [10] it was -1.06%; in assay [11], -1.69%; in assay [12], 0.4%. Besides, the inhibition in assay [13] was determined as 0.86%; in [14], 2.66%; in [15], 7.97%; in assay [16], 4.51%; in assay [17], 7.5%.
